Holding throughout (test): NCI-60 one-dose screen, 48 h (100 = growth as untreated, 0 = no growth, -100 = all killed)
What all share (conditions): 10 µM unless noted

Test [1] deals with NCI-H23 lung.
The test system of test [2] is NCI-H322M lung.
Test [3] relates to HOP-62 NSCLC.
Test [4] has as its system NCI-H460 lung.
In test [5] the test system is HOP-92 NSCLC.
The test system of test [6] is A549/ATCC NSCLC.
The test system of test [7] is 786-0 renal.
For test [8], the system named is COLO 205 colon.
Test [9] relates to DU-145 prostate.
Test [10] concerns K-562 leukemia.
Test [11] relates to MALME-3M melanoma.
Test [12] relates to MDA-MB-231 breast.
The test system of test [13] is RXF 393 renal.
In test [14] the test system is SF-268 CNS.
Test [15] has as its system SF-295 CNS.
The subject of test [16] is SF-539 CNS.
The subject of test [17] is UACC-257 melanoma.
In test [18] the test system is M14 melanoma.
In test [19] the test system is NCI-H522 lung.

Compounds without any hit were thinned out: in the full panel of roughly 83,000, 20% have a hit.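 Assay: single dose, 48 h. Readout: percent growth (0 = no net growth; negative = cell death). Active: <10.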 Values without a mark were called inactive. Active and inactive are the calls of the source.

On to `Cn1c(I)c(C#C[Si](C)(C)C)c(=O)n(C(=O)c2ccccc2)c1=O`, for which the growth in [1] was 51.7%; in test [2] it was 94.9%; in test [3], 59.1%; in test [4] it was 55.4%; in test [5] it was -27.1% (active); in test [6] it was 80%. For the same compound, the growth in test [7] is -66.6% (active); in [8] it was -7.64% (active); in test [9] it was 0.184% (active); in test [10] it was -95.2% (active); in test [11] it was -10.3% (active); in test [12], 64.2%. Moreover, the growth is -81.5% (active) in test [13]; -18% (active) in [14]; 87.9% in test [15]; 69.4% in test [16]; -20.8% (active) in [17]; -54.7% (active) in [18].
`O=C(c1ccccc1)c1c(/C=C/c2ccccc2)nc2ccccc2c1/C=C/c1ccc(Br)cc1`: the growth in test [1] is 94.5%; in test [2], 96.7%; in test [3] it was 101%; in [5], 98.3%; in [19], 88.2%; in test [6] it was 98.1%. Moreover, the growth was 99.7% in test [7]; 114% in test [8]; 105% in [9]; 97.3% in [10]; 106% in test [11]; 100% in [12]. The growth in test [13] is 104%; in [14] it was 91.6%; in test [15], 101%; in test [16], 106%; in [17], 99.8%; in test [18], 96.8%.
Regarding `C[C@@]1(CCC#N)[C@H]2CC[C@@H]3[C@H]4[C@H](C(=O)/C=C/c5cccnc5)CC[C@]4(C#N)CC[C@@]3(C)[C@]2(C)CC[C@H]1C(=O)/C=C/c1cccnc1`, the growth in test [1] was 62.8%; in [2], 97.7%; in [3], 73.2%; in [4], 75.2%; in [5], 80.7%; in test [19], 37.9%. Further, the growth in [6] is 71.9%; in [7], 77.9%; in test [8], 71.7%; in test [9], 81.5%; in [10] it was 23.2%; in [11], 109%. Further, the growth in test [12] is 93.4%; in [13], 69.7%; in [14], 61.7%; in test [15], 100%; in test [16], 83.7%; in test [17], 67.5%. For the same compound, the growth in test [18] is 74.7%.
Regarding `C[C@H]1[C@H]2[C@H]3CC[C@@H]4[C@@]5(C)C/C(=C/c6cccnc6)C(=O)C(C)(C)[C@@H]5CC[C@@]4(C)[C@]3(C)CC[C@]23CO[C@]1(C)[C@@H](C(=O)/C=C\c1cccnc1)C3`, the growth in test [1] was -48.7% (active); in [2] it was 46.4%; in test [3], -13.6% (active); in test [4], -45.3% (active); in test [5] it was -20% (active); in test [19], -34.4% (active). Also, the growth in test [6] was -24.6% (active); in [7], -39% (active); in test [8] it was -56.8% (active); in test [9], -28.8% (active); in test [10], 6.51% (active); in test [11], -33.5% (active). Further, the growth in [12] was -30.7% (active); in [13] it was -91.8% (active); in test [14], 7.1% (active); in test [15] it was 6.07% (active); in test [16], -32.4% (active); in test [17], 13.2%. Also, the growth in [18] is -20.1% (active).
For `COCCc1ccc(OCC(O)CNC(C)C)cc1` (stereo not given), the growth was 98.5% in test [1]; 99.2% in test [2]; 101% in test [3]; 107% in [4]; 73.1% in test [5]; 93.3% in [19]. The growth was 104% in test [6]; 97.8% in test [7]; 106% in test [8]; 109% in [9]; 101% in test [10]; 97.5% in test [11]. Besides, the growth is 101% in [12]; 128% in test [13]; 104% in [14]; 101% in test [15]; 106% in test [16]; 96.3% in test [17]. Also, in test [18], the growth was 92.4%.
Take `O=c1[nH]nc(-c2ccccc2)c2c(-c3ccccc3)onc12`: the growth is 50.4% in [1]; 59.8% in test [2]; 34.4% in test [3]; 17% in test [4]; -6.41% (active) in [5]; -22.5% (active) in test [19]. The growth in test [6] is 58.5%; in [7], 45%; in test [8], 11.3%; in test [9], 25.1%; in test [10], 9.89% (active); in test [11], 37.2%. In addition, the growth in test [12] is 50.3%; in [13], 12.3%; in test [14], 42%; in test [15] it was 35.7%; in [16], 0.0732% (active); in [17], 71.2%. In addition, the growth in test [18] is 45.4%.
As for `O=C(Nc1ccccc1)Nc1cccc(Oc2nnc(Cl)c3ccccc23)c1`, the growth in [1] is 32.7%; in [2], 47.3%; in test [3], -43.4% (active); in test [4] it was 25.3%; in [5], -7.51% (active); in test [19], 2% (active). Moreover, the growth is 11.2% in test [6]; 38.2% in test [7]; 39% in test [9]; 51.6% in [10]; -29.6% (active) in test [11]; 32.1% in [12]. Moreover, the growth in test [13] is -3.63% (active); in test [14], 25.9%; in test [15] it was 31.2%; in test [16] it was -22% (active); in [17] it was 22%; in [18], 46.3%.
Turning to `COC(=O)/C=C1\S/C(=N\NS(=O)(=O)c2ccc(C)cc2)N(c2ccccc2)C1=O`, the growth in test [1] was 102%; in [2], 99.6%; in test [3], 99.4%; in test [4], 104%; in [5], 91.4%; in test [19], 91.9%. Besides, the growth is 98.6% in test [6]; 108% in test [7]; 121% in test [8]; 105% in test [9]; 84.5% in test [10]; 110% in [11]. For the same compound, the growth is 109% in [12]; 111% in [13]; 98% in [14]; 105% in test [15]; 100% in test [16]; 99.5% in [17]. Also, the growth in test [18] is 107%.
On to `COc1ccc2c(c1)C(=O)/C(=C/c1cccc(OCC(=O)Nc3nc(C)c(C)s3)c1)O2`, for which the growth was -38.6% (active) in test [1]; 122% in test [2]; 94.8% in test [3]; 158% in [4]; -74.8% (active) in test [5]; -72.4% (active) in test [19]. Moreover, the growth in test [6] is 46.8%; in [7], -17.2% (active); in test [8], -59.1% (active); in test [9] it was -76.3% (active); in [10] it was -72.2% (active); in test [11] it was -58% (active). Further, the growth in [12] is -25.1% (active); in test [13], -57.2% (active); in test [14] it was -45.5% (active); in test [15] it was -82.7% (active); in test [16], -80.6% (active); in test [17] it was 37%. Further, the growth in [18] is -44.4% (active).
Regarding `O=c1c2c3c(sc2n2c(-c4cc(-c5ccccc5)nn4-c4ccccc4)nnc2n1Cc1ccccc1)CCCC3`, the growth is 105% in test [1]; 112% in test [2]; 95% in [3]; 106% in test [4]; 53.2% in [5]; 45.9% in test [19]. Also, the growth in [6] was 101%; in test [7], 95.9%; in test [8] it was 86%; in [9], 107%; in test [10] it was 27.1%; in test [11], 123%. Also, the growth in [12] was 94.2%; in test [13] it was 90%; in test [14], 89.2%; in [15] it was 5.76% (active); in [16] it was 112%; in [17] it was 106%. Further, the growth in test [18] is 92.4%.
As for `Cc1nc2c(c(N3CCCc4ccccc43)n1)CCC2`, the growth was 25.5% in test [1]; 54.5% in [2]; 4.68% (active) in test [3]; 3.12% (active) in [4]; 0.664% (active) in test [5]; -18.6% (active) in test [19]. Further, the growth in [6] was 2.98% (active); in test [7] it was 10.1%; in [8], -59.5% (active); in test [9] it was -8.95% (active); in test [10] it was 4.8% (active); in test [11], 54.2%. Besides, the growth in [12] was 18.1%; in test [13], 33%; in test [14] it was 16.9%; in [15], 9.59% (active); in [16] it was 1.1% (active); in [17], 26.3%. For the same compound, the growth in [18] is -17.6% (active).
Consider `Cc1ccc(S(=O)(=O)N/N=C\c2cc(Cl)ccc2O)cc1`, for which the growth in [1] was 96.8%; in test [2], 114%; in test [3], 105%; in test [4], 93.7%; in test [5], 72.9%; in [19] it was 80.3%. The growth is 82% in [6]; 74.5% in test [7]; 96.9% in [8]; 92.1% in [9]; 82% in test [10]; 95.3% in [11]. The growth in test [12] is 93.8%; in [13] it was 91%; in test [14] it was 94.7%; in test [15], 92.1%; in test [16] it was 76.6%; in [17] it was 107%. Further, the growth in [18] is 96.2%.
